Results filed as inconclusive are left out. Calls of active or inactive are those of the source. Unless noted, calls follow the shape of the dose curve; as a rule, active = well fitted curve in the direction sought with a large enough effect in the repeat runs; inconclusive = weak or mixed curves; inactive = no such curve, though single readings can be large; an effect the other way counts as inactive or inconclusive.
Legend:
[1] = molecular target: Thyrotropin receptor (Homo sapiens) (UniProt P16473); test: qHTS assay to identify small molecule antagonists of the thyroid stimulating hormone receptor (TSHR) signaling pathway (AID 1259385; calls by dose curve; also: nearly all actives have a fitted effect of over 20% in size)
Thyrotropin receptor (Homo sapiens), sequence (P16473 whole entry, looked up): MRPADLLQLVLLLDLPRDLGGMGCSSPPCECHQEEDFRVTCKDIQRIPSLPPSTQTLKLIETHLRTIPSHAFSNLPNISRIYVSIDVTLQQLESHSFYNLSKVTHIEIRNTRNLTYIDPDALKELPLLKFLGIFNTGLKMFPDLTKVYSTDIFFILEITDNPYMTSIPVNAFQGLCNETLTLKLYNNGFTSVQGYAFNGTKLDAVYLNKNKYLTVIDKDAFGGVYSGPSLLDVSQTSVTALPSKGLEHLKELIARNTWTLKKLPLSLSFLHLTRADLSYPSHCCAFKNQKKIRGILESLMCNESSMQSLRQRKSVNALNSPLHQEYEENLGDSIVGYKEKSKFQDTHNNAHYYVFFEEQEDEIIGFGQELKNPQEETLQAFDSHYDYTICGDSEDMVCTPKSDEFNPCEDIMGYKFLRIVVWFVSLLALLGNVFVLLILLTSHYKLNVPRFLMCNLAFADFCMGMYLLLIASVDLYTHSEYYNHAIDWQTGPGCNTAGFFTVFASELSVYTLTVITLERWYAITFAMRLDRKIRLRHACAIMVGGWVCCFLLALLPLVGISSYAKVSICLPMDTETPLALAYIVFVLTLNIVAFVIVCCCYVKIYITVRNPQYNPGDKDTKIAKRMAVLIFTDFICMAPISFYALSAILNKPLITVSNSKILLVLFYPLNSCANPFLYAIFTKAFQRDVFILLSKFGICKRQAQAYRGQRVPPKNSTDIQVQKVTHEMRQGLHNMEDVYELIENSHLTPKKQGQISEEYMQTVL
Summary of the method: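 TSHR-HEK293 cells were plated and held 18 h at 37C/5% CO2, then given compound plus Ro20-1724 and stimulated with TSH at 1.5 ng/mL final. After 30 min at room temperature, cAMP was detected with cAMP-d2/anti-cAMP-cryptate (1 h) by fluorescence.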

[2] = qHTS assay to identify small molecule agonists of the estrogen receptor alpha (ER-alpha) signaling pathway in the presence of an antagonist - cell viability counter screen (AID 1259386);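 also: series mostly up to about 92 µM; cells exposed to compounds for 22 h at 37 °C before the viability read; nearly all actives have a fitted effect of over 30% in size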
Summary of the method: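 Using estrogen-depleted VM7Luc4E2 cells, the 15-concentration compound series was applied together with 10.0nM ICI-182,780 and incubated 22hr at 37C/5% CO2. Cell viability was then scored by CellTiter-Fluor.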

[3] = molecular target: Progesterone receptor (Homo sapiens) (UniProt P06401); test: qHTS assay to identify small molecule agonists of the progesterone receptor (PR) signaling pathway (AID 1346784; calls by dose curve; also: nearly all actives have a fitted effect of over 30% in size)
Progesterone receptor (Homo sapiens), sequence (P06401 whole entry, looked up): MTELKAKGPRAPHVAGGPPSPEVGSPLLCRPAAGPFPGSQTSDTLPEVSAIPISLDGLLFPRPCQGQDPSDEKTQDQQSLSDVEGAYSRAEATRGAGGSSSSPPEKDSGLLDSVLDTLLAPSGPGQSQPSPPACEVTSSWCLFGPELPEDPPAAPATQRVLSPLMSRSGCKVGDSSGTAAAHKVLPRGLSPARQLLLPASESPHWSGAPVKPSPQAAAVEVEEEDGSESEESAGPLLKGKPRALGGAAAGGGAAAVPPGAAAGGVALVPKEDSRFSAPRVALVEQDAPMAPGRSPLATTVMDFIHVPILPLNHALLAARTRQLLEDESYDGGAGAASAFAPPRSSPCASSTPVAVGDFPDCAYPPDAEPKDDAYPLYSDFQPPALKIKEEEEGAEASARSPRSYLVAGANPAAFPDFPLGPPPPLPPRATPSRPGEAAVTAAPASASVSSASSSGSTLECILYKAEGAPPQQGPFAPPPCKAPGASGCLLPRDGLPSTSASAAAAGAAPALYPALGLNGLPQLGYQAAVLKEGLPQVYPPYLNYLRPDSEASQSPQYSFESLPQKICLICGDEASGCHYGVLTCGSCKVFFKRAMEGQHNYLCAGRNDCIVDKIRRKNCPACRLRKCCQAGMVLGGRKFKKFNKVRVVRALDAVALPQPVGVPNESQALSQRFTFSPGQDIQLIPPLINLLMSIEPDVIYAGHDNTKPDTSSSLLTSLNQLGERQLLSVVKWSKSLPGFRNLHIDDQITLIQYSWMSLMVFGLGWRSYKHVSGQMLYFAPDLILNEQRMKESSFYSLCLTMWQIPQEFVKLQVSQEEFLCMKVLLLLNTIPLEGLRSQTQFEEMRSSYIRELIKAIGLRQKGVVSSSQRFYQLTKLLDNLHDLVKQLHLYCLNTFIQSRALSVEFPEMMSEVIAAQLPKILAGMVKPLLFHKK
Summary of the method: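 Seed PR-UAS-bla HEK 293T cells (2% charcoal-stripped FBS), incubate 6 hr at 37C; add compounds in DMSO, 16 hr at 37C; add LiveBLAzer B/G substrate, 2 hr RT; read fluorescence intensity.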

[4] = qHTS assay to identify small molecule antagonists of the progesterone receptor (PR) signaling pathway - cell viability counter screen (AID 1346798); also: series mostly up to about 92 µM; nearly all actives have a fitted effect of over 50% in size
Summary of the method: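 Measures cytotoxicity in parallel with the PR antagonist reporter read: HEK293T PR-UAS-bla cells get compound and R5020 for 16 hr, and remaining viable cells are quantified by CellTiter-Glo luminescence.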

[5] = qHTS assay to identify small molecule agonists of the progesterone receptor (PR) signaling pathway - cell viability counter screen (AID 1346799; calls by dose curve; also: nearly all actives have a fitted effect of over 45% in size)
Summary of the method: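 Using the same plates as the PR reporter screen, HEK293T PR-UAS-bla cells received compounds for 16 hr at 37C and were then lysed with CellTiter-Glo; luminescence was read 30 min later at room temperature.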

[6] = qHTS assay to identify small molecule antagonists of the TGF-beta/Smad signaling pathway - cell viability counter screen (AID 1346824); also: nearly all actives have a fitted effect of over 50% in size
Summary of the method: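 SBE-bla HEK 293T cells were plated overnight at 37 C, then given compounds in DMSO plus TGF-beta1 (added as 0.25 ng/mL solution) for 5 hr. After the bla read, CellTiter-Glo was added to the same wells and luminescence read after 30 min at room temperature.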

[7] = qHTS assay to identify small molecule agonists of the TGF-beta/Smad signaling pathway - cell viability counter screen (AID 1346829); also: top concentration of the series differs between compounds; nearly all actives have a fitted effect of over 45% in size
Summary of the method: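 Luminescence from CellTiter-Glo, read after a 30 min room-temperature incubation, gives cell viability of SBE-bla HEK 293T cells treated 5 hr with compounds at 37 C.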

[8] = qHTS assay to identify small molecule agonists of the TGF-beta/Smad signaling pathway (AID 1346859; active = well fitted activation curve with a large enough effect in the signal ratio in the repeat runs, not every such curve was filed as active; the % refers to the signal ratio; also: series mostly up to about 77 µM)
Summary of the method: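 Beta-lactamase reporter activity downstream of Smad binding elements was measured in stably transfected HEK 293T cells; compounds were incubated for 5 hr, substrate for 2 hr at room temperature.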

[9] = molecular target: Thyrotropin-releasing hormone receptor (Homo sapiens) (UniProt P34981); test: qHTS assay to identify small molecule antagonists of the thyrotropin-releasing hormone receptor (TRHR) signaling pathway (AID 1346877; active = well fitted inhibition curve with a large enough effect in the repeat runs, not every such curve was filed as active; also: series mostly up to about 51 µM)
Thyrotropin-releasing hormone receptor (Homo sapiens), sequence (P34981 whole entry, looked up): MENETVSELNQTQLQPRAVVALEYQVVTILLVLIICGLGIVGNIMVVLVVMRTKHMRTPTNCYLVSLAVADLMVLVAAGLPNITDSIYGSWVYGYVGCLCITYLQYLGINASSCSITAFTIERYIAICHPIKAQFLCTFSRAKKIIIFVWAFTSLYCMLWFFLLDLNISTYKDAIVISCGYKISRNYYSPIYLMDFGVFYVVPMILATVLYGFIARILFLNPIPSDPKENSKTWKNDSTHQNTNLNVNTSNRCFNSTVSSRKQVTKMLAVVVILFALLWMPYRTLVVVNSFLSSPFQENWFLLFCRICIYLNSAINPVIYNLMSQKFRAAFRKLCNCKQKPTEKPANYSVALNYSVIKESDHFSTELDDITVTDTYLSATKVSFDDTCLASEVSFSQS
Summary of the method: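 Calcium signal in dye-loaded TRHR/HEK293 cells; compounds added 5 min before TRH (1 nM final); fluorescence monitored 3 min at 1 s steps.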

[10] = molecular target: Thyrotropin-releasing hormone receptor (Homo sapiens) (UniProt P34981); test: qHTS assay to identify small molecule agonists of the thyrotropin-releasing hormone receptor (TRHR) signaling pathway (AID 1346891; calls by dose curve;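 also: HEK293 cells expressing TRHR with calcium dye readout; series mostly up to about 58 µM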)
Summary of the method: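 Overnight-plated (18 h, 37 °C, 5% CO2) TRHR-Hek293 cells; 2 h calcium dye at 37 °C; compound in DMSO; 3-min kinetic fluorescence read.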

[11] = Human pregnane X receptor (PXR) small molecule agonists, qHTS cell viability counter screen (AID 1346977); also: nearly all actives have a fitted effect of over 50% in size; also: potency is read from the fitted curve at half-maximal effect
Summary of the method: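 After a 5hr pre-incubation, PXR-Luc HepG2 cells received compounds plus positive control in DMSO and were kept 24hr at 37C. Cell viability was quantified by fluorescence from CellTiter-Fluor added for the final hour.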

[12] = Caspase-3/7 induction in HepG2 cells by small molecules, qHTS assay (AID 1346978); also: nearly all actives have a fitted effect of over 15% in size
Summary of the method: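 Wild-type HepG2 cells (2,000/well) were settled 5 h at 37 C, 5% CO2, then exposed to compounds in DMSO for 17 h. Caspase-3/7 activity was read by luminescence 30 min after adding Caspase-Glo 3/7 reagent at room temperature.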

[13] = Caspase-3/7 induction in CHO-K1 cells by small molecules, qHTS assay (AID 1346980); also: nearly all actives have a fitted effect of over 15% in size
Summary of the method: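 Wild-type cells were seeded at 1,500 per well and settled 5 hr at 37 C, 5% CO2, then exposed to DMSO-dissolved compounds for 17 hr. Caspase-Glo 3/7 reagent was added, and luminescence was read after 30min at room temperature.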

[14] = Caspase-3/7 induction in HepG2 cells by small molecules, qHTS cell viability counter screen (AID 1346981); also: series mostly up to about 92 µM; nearly all actives have a fitted effect of over 30% in size
Summary of the method: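 After a 5-hr attachment period at 37 C and 5% CO2, wild-type HepG2 cells received compounds in DMSO. Sixteen hours later CellTiter-Fluor was dispensed and the fluorescent signal quantified after a further hour.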

[15] = molecular target: Nuclear receptor subfamily 1 group I member 2 (Homo sapiens) (UniProt O75469); test: Human pregnane X receptor (PXR) small molecule agonists, qHTS assay (AID 1346982); also: nearly all actives have a fitted effect of over 35% in size; also: potency is read from the fitted curve at half-maximal effect
Nuclear receptor subfamily 1 group I member 2 (Homo sapiens), sequence (O75469 whole entry, looked up): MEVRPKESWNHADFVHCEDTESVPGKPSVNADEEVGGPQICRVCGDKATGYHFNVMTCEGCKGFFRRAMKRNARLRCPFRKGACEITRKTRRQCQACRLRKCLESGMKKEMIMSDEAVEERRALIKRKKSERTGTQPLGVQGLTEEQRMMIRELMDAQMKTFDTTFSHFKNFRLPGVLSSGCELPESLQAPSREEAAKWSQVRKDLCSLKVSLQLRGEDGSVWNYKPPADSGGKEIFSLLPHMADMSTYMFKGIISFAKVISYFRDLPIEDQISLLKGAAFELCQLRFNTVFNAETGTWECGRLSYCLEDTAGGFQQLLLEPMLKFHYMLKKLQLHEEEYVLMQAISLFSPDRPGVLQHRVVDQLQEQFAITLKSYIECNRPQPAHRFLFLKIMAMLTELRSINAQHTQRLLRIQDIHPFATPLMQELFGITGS
Summary of the method: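 Tox21 qHTS; PXR-Luc HepG2; compounds pinned from DMSO; 24 hr, 37 C; ONE-Glo luciferase detection, 30 min room temperature.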

[16] = Caspase-3/7 induction in CHO-K1 cells by small molecules, qHTS cell viability counter screen (AID 1346979); also: nearly all actives have a fitted effect of over 35% in size
Summary of the method: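 Multiplexed with Caspase-Glo 3/7 in CHO-K1 cells, this counter screen added CellTiter-Fluor after 16hr of compound exposure and recorded fluorescence 1hr later.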

[17] = molecular target: Progesterone receptor (Homo sapiens) (UniProt P06401); test: qHTS assay to identify small molecule antagonists of the progesterone receptor (PR) signaling pathway (AID 1346795; active = well fitted inhibition curve with a large enough effect in the signal ratio in the repeat runs, not every such curve was filed as active; the % refers to the signal ratio)
Summary of the method: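 Screening used a GripTite HEK293T line with PR-responsive UAS-beta-lactamase. Cells were challenged with compound in the presence of 1 nM R5020 final for 16 hr at 37C; B/G FRET substrate, 2 hr room temperature, fluorescence.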

[18] = molecular target: Nuclear receptor subfamily 1 group I member 2 (Rattus norvegicus) (UniProt Q9R1A7); test: Rat pregnane X receptor (rPXR) activation by small molecules, qHTS assay (AID 1346983); settings: rPXR luciferase reporter cells, One-Glo luminescence, 24 h; max activation: stronger effect = higher value; also: nearly all actives have a fitted effect of over 20% in size
Nuclear receptor subfamily 1 group I member 2 (Rattus norvegicus), sequence (Q9R1A7 whole entry, looked up): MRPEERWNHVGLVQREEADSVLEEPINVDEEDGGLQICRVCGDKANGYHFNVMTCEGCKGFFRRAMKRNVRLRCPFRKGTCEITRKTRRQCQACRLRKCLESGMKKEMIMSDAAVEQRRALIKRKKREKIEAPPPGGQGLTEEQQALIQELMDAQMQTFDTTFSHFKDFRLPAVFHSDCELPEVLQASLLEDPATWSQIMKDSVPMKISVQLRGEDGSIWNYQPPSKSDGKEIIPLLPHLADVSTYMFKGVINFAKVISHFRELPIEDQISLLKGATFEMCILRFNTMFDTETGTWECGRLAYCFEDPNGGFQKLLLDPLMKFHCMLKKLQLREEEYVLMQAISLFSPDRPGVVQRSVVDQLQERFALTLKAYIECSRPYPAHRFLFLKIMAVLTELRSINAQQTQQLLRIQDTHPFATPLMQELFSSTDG
Summary of the method: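 Cell-based rPXR luciferase reporter assay, 2,000 cells per well, rested 5hr at 37 C before compound addition in DMSO, then 24 hr at 37 C. One-Glo reagent was added and luminescence read after 30 min at room temperature.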

[19] = molecular target: Nuclear receptor subfamily 1 group I member 2 (Homo sapiens) (UniProt O75469); test: CYP3A4 induction through human pregnane X receptor (PXR) by small molecules, qHTS assay (AID 1346984); also: nearly all actives have a fitted effect of over 40% in size
Summary of the method: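 Cells (DPX-2; HepG2 with PXR element plus CYP3A4-promoter luciferase) settled 5hr, then were treated 24hr at 37C. A 3hr, 3uM-final Luciferin-IPA step preceded luminescence measurement with One-Glo.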

[20] = molecular target: Nuclear receptor subfamily 1 group I member 2 (Homo sapiens) (UniProt O75469); test: Human pregnane X receptor (PXR) activation by small molecules, qHTS assay (AID 1346985); also: nearly all actives have a fitted effect of over 40% in size
Summary of the method: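 DPX-2 cells (HepG2 co-transfected with a PXR response element and a CYP3A4-promoter luciferase construct) were seeded at 2,000 per well, rested 5 hr at 37C, then exposed to DMSO-dissolved compounds for 24 hr. Activation was read as luciferase luminescence.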
% is scaled to controls: 0 for no effect and ±100 for the full control effect.

CO[Si](CCCNCCC[Si](OC)(OC)OC)(OC)OC
inactive: Potency [1] | outcome [2] | Potency [3] | Potency [4] | Potency [5] | outcome [6] | outcome [7] | outcome [8] | outcome [9] | outcome [10] | Potency [11] | outcome [12] | outcome [13] | outcome [14] | Potency [15]

O=S(=O)(c1cccc2cnccc12)N1CCCNCC1
inactive: Potency [1] | outcome [2] | Potency [3] | Potency [4] | Potency [5] | outcome [6] | outcome [7] | outcome [8] | outcome [10] | outcome [12] | Potency [16] | outcome [13] | outcome [14]
active: Potency [11] 26.6 µM

CC(=O)NC(Cc1ccccc1)C(=O)O (stereo not given)
inactive: Potency [1] | outcome [2] | Potency [3] | Potency [4] | Potency [5] | outcome [6] | outcome [7] | outcome [8] | outcome [9] | outcome [10] | Potency [11] | outcome [12] | Potency [16] | outcome [13] | outcome [14] | Potency [15]

C=CCn1c(=O)n([C@@H]2O[C@H](CO)[C@@H](O)[C@H]2O)c2nc(N)[nH]c(=O)c21
inactive: Potency [1] | outcome [2] | Potency [3] | Potency [17] | Potency [4] | outcome [6] | outcome [7] | outcome [8] | outcome [9] | outcome [10] | Potency [11] | outcome [12] | Potency [16] | outcome [13] | outcome [14] | Potency [15] | max activation [18] -4.51% | Potency [19] | Potency [20]

CC1=CCC2C(C1)C2(C)C (stereo not given)
inactive: Potency [1] | outcome [2] | Potency [3] | Potency [17] | Potency [4] | outcome [6] | outcome [7] | outcome [8] | outcome [9] | outcome [10] | Potency [11] | outcome [12] | outcome [13] | outcome [14]
active: Potency [15] 48.6 µM

O=C(O)c1cccc(C(=O)O)n1
inactive: Potency [1] | outcome [2] | Potency [3] | Potency [17] | Potency [4] | outcome [6] | outcome [7] | outcome [8] | outcome [9] | outcome [10] | Potency [11] | outcome [12] | Potency [16] | outcome [13] | outcome [14] | Potency [15]

CC(C)[N+](C)(C)CC(O)COc1cccc2ccccc12 (stereo not given)
inactive: Potency [1] | outcome [2] | Potency [3] | Potency [17] | Potency [5] | outcome [6] | outcome [7] | outcome [8] | outcome [10] | outcome [12] | Potency [16] | outcome [13] | outcome [14] | Potency [15] | max activation [18] -2.92% | Potency [19] | Potency [20]

NC(=O)c1c(Cl)cccc1Cl
inactive: Potency [1] | outcome [2] | Potency [3] | Potency [4] | Potency [5] | outcome [6] | outcome [7] | outcome [8] | outcome [9] | outcome [10] | outcome [12] | Potency [16] | outcome [13] | outcome [14]
active: Potency [15] 0.0611 µM

CCCCNc1ccccc1
inactive: Potency [1] | outcome [2] | Potency [3] | Potency [17] | Potency [5] | outcome [6] | outcome [7] | outcome [8] | outcome [9] | outcome [10] | Potency [11] | outcome [12] | Potency [16] | outcome [13] | outcome [14]

C=C(C)[C@@H]1CCC2=CC(=O)C[C@@H](C)[C@]2(C)C1
inactive: Potency [1] | outcome [2] | Potency [3] | Potency [5] | outcome [6] | outcome [7] | outcome [8] | Potency [11] | outcome [12] | Potency [16] | outcome [13] | outcome [14]

CCCCC=O
inactive: Potency [1] | outcome [2] | Potency [3] | Potency [17] | Potency [4] | outcome [6] | outcome [7] | outcome [8] | outcome [10] | Potency [11] | outcome [12] | Potency [16] | outcome [13] | outcome [14] | Potency [15]

CCOC(=O)Cn1c(=O)sc2cccc(Cl)c21
active: Potency [15] 27.3 µM
inactive: Potency [1] | outcome [2] | Potency [3] | Potency [4] | Potency [5] | outcome [6] | outcome [7] | outcome [8] | outcome [9] | outcome [10] | outcome [12] | Potency [16] | outcome [13]

CCN1CCCC(OC(=O)C(c2ccccc2)c2ccccc2)C1 (stereo not given)
inactive: Potency [1] | outcome [2] | Potency [3] | Potency [17] | outcome [6] | outcome [7] | outcome [8] | outcome [9] | outcome [10] | outcome [12] | Potency [16] | outcome [13] | outcome [14] | Potency [15] | max activation [18] 0.492%

CN(C)CCOC(c1ccc(Cl)cc1)c1ccccn1 (stereo not given)
inactive: Potency [1] | outcome [2] | Potency [3] | Potency [17] | Potency [4] | Potency [5] | outcome [7] | outcome [8] | outcome [10] | Potency [11] | outcome [12] | Potency [16] | outcome [13] | outcome [14] | Potency [15] | max activation [18] -0.352% | Potency [19]

Source: PubChem BioAssay (Tox21)
